Shiga inhibitor – inhibitors of Shiga toxin in Vero cells | Vero cells, Shiga toxin protein synthesis inhibition reporter | inhibition, % at 38.7 µM | hit rate 9.2% among 290,000 | AID 2315; in the data active = inhibition mostly above about 28%, no sharp cut-off; inactive = mostly below about 43%; note: 0% is about no effect
SARS PLpro yeast – blocks SARS-CoV papain-like protease in a yeast assay. S. cerevisiae expressing SARS-CoV PLpro, growth rescue. Potency, µM (highest dose often 32.9 µM), without a hit: at the top dose activity, positive = growth rescue, most hits filed as activators. hit rate 0.19% among 330,000. AID 485353; note: potency is the fitted concentration of half-maximal effect; 0% is about no effect; nearly all actives have a fitted effect of over 55% in size
NS1 inh – inhibitors of influenza NS1 protein function; Potency, µM (titrated, usually from 46.1 µM), without a hit: at the top dose activity, positive = more growth; hit rate 0.4% among 270,000; AID 2326; note: potency is the fitted concentration of half-maximal effect; actives are rising curves; nearly all actives have a fitted effect of over 50% in size
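Read-out: OD600 growth recovery of NS1-expressing budding yeast. Cells grown overnight at 30C in -URA glucose medium, washed, resuspended and diluted 1:100 in 2% galactose assay medium, pH 6.0. Same strain lacking NS1 served as positive control.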
CHX counter – counter-screen for Shiga toxin inhibitors: cycloheximide protein synthesis inhibition; AID 2314; hit rate 12% among 300,000; cell reporter, cycloheximide protein synthesis inhibition counterscreen; max response, %; in the data active = max response mostly above about 13%, no sharp cut-off; inactive = mostly below about 14%; note: read at 38.3 µM for the half of the compounds with a filed dose; 0% is about no effect
An asterisk follows results filed as active; ? = inconclusive; . = no result shown; + = active, no number. Shown are actives, neighbours in structure and some others; about 12% of the full set was active somewhere. Unless noted, calls come from the whole dose curve.

SMILES | Shiga inhibitor | SARS PLpro yeast | NS1 inh | CHX counter
CCOC(=O)c1c(N/N=C/c2ccncc2)n[nH]c1C | 50* | 3% | -2% | 25
Clc1c2c(nc3ccccc13)CCC2 | -6 | 7% | 2% | -2
CCOCCCNC(=O)c1ccc2c(=O)n(Cc3ccc(OC)cc3)c(=O)[nH]c2c1 | 3 | 1% | . | 1
Brc1ccc(/C=N/Nc2ccccn2)cc1 | 182* | 0% | . | 40*
CCCC(=O)N(C)c1nnc(-c2ccc(OC)cc2)s1 | 46 | 8% | -10% | 13*
CC(=O)N1CCC(N(CCN2CCOCC2)C(=S)Nc2ccccc2C)CC1 | -8 | 2% | -3% | 1
CC(=C/c1ccco1)/C=N/NC(=O)c1nnn(-c2nonc2N)c1CN(C)C | -12 | -4% | . | -1
CCn1c(O)c(C=NC2CCCC2)sc1=S | 23 | -5% | -9% | 34*
NS(=O)(=O)c1cccc(NC(=O)/C=C/c2cccs2)c1 | 48* | 3% | 2% | 30*
CCOc1cc(S(=O)(=O)N2CCCCCC2)ccc1F | -7 | -4% | -15% | -1
O=C(N/N=C/c1ccccc1F)c1csc2c1CCCC2 | 79* | -20% | 9% | 42*
O=C(Nc1ccccc1Cl)C(Cl)C(=O)c1ccccc1 (centres undefined) | 102* | -4% | . | 48*
CCc1ccc(C(=O)NNc2ccc(S(N)(=O)=O)cc2)cc1 | 14 | 2% | 0% | 1
O=C(CCCN1C(=O)S/C(=C/C=C/c2ccccc2)C1=O)Nc1ccc(C(=O)O)cc1 | -25 | 2% | 3% | -4
O=C(/C=C/c1ccco1)c1cccnc1 | -4 | -1% | 10% | 5
On1nnc2ccccc21 | 4 | 1% | 9% | 0
O=C(NNC(=O)c1ccccc1F)c1ccc2[nH]c(=O)c(=O)[nH]c2c1 | 41* | -4% | -5% | 34*
Cc1cc(/C=C2/C(=O)NN(c3ccccc3)C2=O)c(C)n1-c1cccc(O)c1 | 60* | -15% | 2% | 57*
CC(=O)Nc1ccc(C(=O)COC(=O)C2CC2C)c(F)c1 (centres undefined) | . | 1% | . | .
Cn1cc(/C=N/NC(N)=S)c2ccccc21 | 15 | 21% | 4% | 14
COc1cccc(C(=O)NCCn2ccc3ccccc32)c1 | 45* | -10% | -40% | 25*
COc1ccc(C(=O)OCC(=O)NC2CCCC2)c(OC)c1 | 31 | -2% | -2% | 17*
Cc1ccc(CNc2ccc3c(c2)ncn3C(C)(C)C)cc1 | 133* | 5% | . | 40*
CC#CCCc1nc2ccccc2c(=O)n1N | 12 | 13% | 0% | -2
O=CN1CCN(C(=O)c2ccc(-c3nc4ccccc4s3)s2)CC1 | 123* | 1% | . | 43*
SMILES | Shiga inhibitor | SARS PLpro yeast | NS1 inh | CHX counter
COc1ccc(C(=O)Nc2nc3cc(OC)c(OC)cc3c(=O)[nH]2)cc1 | 18 | -2% | -6% | -3
COc1ccc(S(=O)(=O)Nc2cc(C(=O)NC(C)C)ccc2N2CCOCC2)cc1 | 18 | 7% | -52% | 4
COc1ccc2c(c1)Sc1ccccc1N2 | 29 | -3% | . | 31*
Oc1cccc(Oc2ncc(C(F)(F)F)cc2Cl)c1 | 22 | -2% | -1% | -4
CC1CCN(C(=O)C2CCN(S(=O)(=O)c3cccs3)CC2)CC1 | 41 | -1% | -1% | 17*
CN(C)c1ccc(-c2nnc(SCC3CCCO3)n2C)cc1 (centres undefined) | 80* | 0% | -2% | 44*
Nc1nc(Nc2ccccc2F)nc(N2CCCC2)c1[N+](=O)[O-] | 107* | -2% | -41% | 51*
Nc1cc(N)nc(SCc2cc([N+](=O)[O-])cc3c2OCOC3)n1 | 27 | 0% | 10% | 14
CC(C)(C)C(=O)OCc1nc(-c2ccc(Cl)cc2)cs1 | 69* | -3% | -3% | 59*
CC1CN(c2ccccc2)CCN1C(=O)c1cc(COc2c(F)cccc2F)on1 (centres undefined) | 38 | -8% | 16% | -2
Cc1nc2ncccn2c1-c1csc(Nc2ccc(O)cc2)n1 | 33 | 0% | 11% | 12
CCn1ccc(C(=O)Nc2ccc(Cl)cn2)n1 | 80 | 5% | -69% | 39*
CC(=O)Nc1cc2nn(-c3ccccc3)nc2cc1Cl | 64* | -2% | 6% | 26*
CCCn1c2ccccc2c2cnn(CC(=O)NC3CCCCC3C)c(=O)c21 (centres undefined) | 1 | 3% | 6% | 3
O=C(CCc1nnc(-c2ccsc2)o1)N1CCCCC1CCn1ccnc1 (centres undefined) | 21 | 0% | -3% | 6
CN(C)c1ccc(/C=N/N2C(=O)c3ccccc3C2=O)cc1 | 76* | 2% | -8% | 55*
CC(=O)Nc1nnc(SCC(=O)c2ccc(F)cc2)s1 | 71 | -1% | -3% | 12
